# Measurements published in PubChem BioAssay AID1159580 (chemical genetic matrix, 2015).
# The campaign covered roughly 5,500 compounds. About 2,000 (36%) were called active. About 18% were inconclusive and are not listed. This is one part of the list. A number with no mark means an inactive call. Cut-off read from the data, not from the text of the source: active = normalized growth mostly below about 0.91 (no sharp cut-off); inconclusive = no clear call, values can overlap the other calls; inactive = mostly above about 0.92.
# Assay: chemical genetic growth profiling, strain panel (AID 1159580);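 note: tested at 20 µM; growth read once vehicle control cultures reached saturation at 30 °C; 1 = growth at the plate median or of vehicle wells; lower values mean less growth of the strain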
# Conditions: S. cerevisiae deletion strains, growth OD
structure (smiles),measurement,setting,value
C=C(C)C1CC=C(CO)CC1 (stereo not given),normalized growth,"locus YAL021C, strain ccr4, hits give low values",0.983
same,normalized growth,"locus YAL026C, strain drs2, hits give low values",0.978
same,normalized growth,"locus YAL030W, strain snc1, hits give low values",0.973
same,normalized growth,"locus YBL061C, strain skt5, hits give low values",0.991
same,normalized growth,"locus YBR009C, strain hhf1, hits give low values",0.994
same,normalized growth,"locus YBR023C, strain chs3, hits give low values",0.981
same,normalized growth,"locus YBR171W, strain sec66, hits give low values",0.95
same,normalized growth,"locus YBR231C, strain swc5, hits give low values",0.975
same,normalized growth,"locus YBR279W, strain paf1, hits give low values",0.983
same,normalized growth,"locus YCL011C, strain gbp2, hits give low values",0.963
same,normalized growth,"locus YCL016C, strain dcc1, hits give low values",0.983
same,normalized growth,"locus YCL061C, strain MRC1, hits give low values",0.978
same,normalized growth,"locus YCL069W, strain vba3, hits give low values",0.948
same,normalized growth,"locus YCR088W, strain abp1, hits give low values",0.963
same,normalized growth,"locus YDL005C, strain med2, hits give low values",0.961
same,normalized growth,"locus YDL040C, strain nat1, hits give low values",0.959
same,normalized growth,"locus YDR001C, strain nth1, hits give low values",0.963
same,normalized growth,"locus YDR069C, strain doa4, hits give low values",0.978
same,normalized growth,"locus YDR137W, strain rgp1, hits give low values",0.941
same,normalized growth,"locus YDR159W, strain sac3, hits give low values",0.943
same,normalized growth,"locus YDR195W, strain ref2",0.809 (active)
same,normalized growth,"locus YDR297W, strain sur2, hits give low values",0.975
same,normalized growth,"locus YDR334W, strain swr1, hits give low values",0.938
same,normalized growth,"locus YDR335W, strain msn5, hits give low values",0.965
same,normalized growth,"locus YDR392W, strain spt3, hits give low values",0.844
same,normalized growth,"locus YEL003W, strain gim4, hits give low values",0.976
same,normalized growth,"locus YEL037C, strain rad23, hits give low values",0.955
same,normalized growth,"locus YEL061C, strain CIN8 (second series), hits give low values",0.946
same,normalized growth,"locus YER015W, strain faa2, hits give low values",0.976
same,normalized growth,"locus YER016W, strain bim1, hits give low values",0.969
same,normalized growth,"locus YER111C, strain swi4, hits give low values",0.963
same,normalized growth,"locus YER155C, strain BEM2 (second series), hits give low values",0.793 (active)
same,normalized growth,"locus YFR010W, strain ubp6, hits give low values",0.98
same,normalized growth,"locus YGL167C, strain pmr1, hits give low values",0.96
same,normalized growth,"locus YGL173C, strain kem1, hits give low values",0.955
same,normalized growth,"locus YGL227W, strain vid30, hits give low values",0.965
same,normalized growth,"locus YGL240W, strain doc1, hits give low values",0.954
same,normalized growth,"locus YGL253W, strain hxk2, hits give low values",0.983
same,normalized growth,"locus YHR013C, strain ard1, hits give low values",0.982
same,normalized growth,"locus YHR027C, strain rpn1, hits give low values",0.976
same,normalized growth,"locus YHR030C, strain SLT2, hits give low values",1.06
same,normalized growth,"locus YHR079C, strain IRE1, hits give low values",1.05
same,normalized growth,"locus YHR142W, strain chs7, hits give low values",0.995
same,normalized growth,"locus YJL092W, strain hpr5, hits give low values",0.938
same,normalized growth,"locus YJL095W, strain BCK1 (second series), hits give low values",0.97
same,normalized growth,"locus YJL095W, strain BCK1, hits give low values",1.02
same,normalized growth,"locus YJL115W, strain asf1, hits give low values",0.953
same,normalized growth,"locus YJL129C, strain trk1, hits give low values",0.923
same,normalized growth,"locus YJL154C, strain vps35, hits give low values",0.962
same,normalized growth,"locus YJL164C, strain tpk1, hits give low values",0.987
same,normalized growth,"locus YJL166W, strain qcr8, hits give low values",0.972
same,normalized growth,"locus YJL187C, strain SWE1, hits give low values",0.968
same,normalized growth,"locus YJR066W, strain TOR1, hits give low values",0.997
same,normalized growth,"locus YKL160W, strain elf1, hits give low values",0.978
same,normalized growth,"locus YKR026C, strain gcn3, hits give low values",0.972
same,normalized growth,"locus YKR091W, strain srl3, hits give low values",0.953
same,normalized growth,"locus YLL001W, strain dnm1, hits give low values",0.988
same,normalized growth,"locus YLL026W, hits give low values",0.976
same,normalized growth,"locus YLL041C, strain sdh2, hits give low values",0.971
same,normalized growth,"locus YLR027C, strain aat2, hits give low values",0.993
same,normalized growth,"locus YLR113W, strain HOG1, hits give low values",1.01
same,normalized growth,"locus YLR221C, strain rsa3, hits give low values",1.01
same,normalized growth,"locus YLR258W, strain gsy2, hits give low values",0.979
same,normalized growth,"locus YLR262C, strain YPT6 (second series), hits give low values",0.954
same,normalized growth,"locus YLR320W, strain mms22, hits give low values",0.983
same,normalized growth,"locus YLR342W, strain FKS1, hits give low values",0.967
same,normalized growth,"locus YLR357W, strain rsc2, hits give low values",0.92
same,normalized growth,"locus YLR370C, strain arc18, hits give low values",0.938
same,normalized growth,"locus YLR384C, strain iki3, hits give low values",0.958
same,normalized growth,"locus YML120C, strain ndi1, hits give low values",0.974
same,normalized growth,"locus YMR058W, strain fet3, hits give low values",0.968
same,normalized growth,"locus YMR125W, strain sto1, hits give low values",0.931
same,normalized growth,"locus YMR129W, hits give low values",0.955
same,normalized growth,"locus YMR205C, strain PFK2, hits give low values",0.956
same,normalized growth,"locus YMR231W, strain pep5, hits give low values",0.971
same,normalized growth,"locus YNL071W, strain lat1, hits give low values",0.953
same,normalized growth,"locus YNL183C, strain NPR1, hits give low values",0.947
same,normalized growth,"locus YNL209W, strain ssb2, hits give low values",0.968
same,normalized growth,"locus YNL248C, strain rpa49, hits give low values",0.932
same,normalized growth,"locus YNL322C, strain KRE1 (second series), hits give low values",0.948
same,normalized growth,"locus YNR049C, strain mso1, hits give low values",0.951
same,normalized growth,"locus YOR001W, strain rrp6, hits give low values",0.969
same,normalized growth,"locus YOR070C, strain gyp1, hits give low values",0.97
same,normalized growth,"locus YOR080W, strain dia2, hits give low values",0.951
same,normalized growth,"locus YOR083W, strain WHI5, hits give low values",0.994
same,normalized growth,"locus YOR106W, strain vam3, hits give low values",0.989
same,normalized growth,"locus YOR231W, strain MKK1, hits give low values",1.05
same,normalized growth,"locus YOR265W, strain rbl2, hits give low values",0.968
same,normalized growth,"locus YOR270C, strain vph1, hits give low values",0.949
same,normalized growth,"locus YOR290C, strain snf2, hits give low values",0.96
same,normalized growth,"locus YPL051W, strain arl3, hits give low values",0.99
same,normalized growth,"locus YPL078C, strain atp4, hits give low values",0.979
same,normalized growth,"locus YPL106C, strain sse1, hits give low values",0.945
same,normalized growth,"locus YPL240C, strain hsp82, hits give low values",0.959
same,normalized growth,"locus YPL256C, strain CLN2, hits give low values",1.04
